# Experimental data from PMC7862700, “An all-to-all approach to the identification of sequence-specific readers for epigenetic DNA modifications on cytosine”.
# What was measured:
# Assay in all cases: DAPPL (digital affinity profiling via proximity ligation, sequencing); 10 mM Tris-HCl pH 7.5, 50 mM NaCl, 1 mM DTT, 4% glycerol, room temperature, 30 min; GST-TFs on glutathione beads, 16-mer random dsDNA library, 0.1% formaldehyde crosslink after washing; high values mean tight binding
# FEV = molecular target: T1, FEV (Homo sapiens, UniProt Q99581 1-238); details: protein: recombinant; tags: N-terminal GST; dsDNA, one strand shown
# T1 sequence: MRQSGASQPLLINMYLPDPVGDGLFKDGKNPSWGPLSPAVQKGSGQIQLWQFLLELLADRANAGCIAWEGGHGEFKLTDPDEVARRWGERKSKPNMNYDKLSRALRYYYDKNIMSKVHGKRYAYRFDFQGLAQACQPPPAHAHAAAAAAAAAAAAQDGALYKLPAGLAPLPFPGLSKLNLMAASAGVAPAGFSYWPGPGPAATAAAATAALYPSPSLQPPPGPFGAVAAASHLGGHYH
# Method in brief: (§1)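 Binding signal is each hexamer's read frequency for a factor divided by its frequency in the tag-only sample. The factors were GST-fused human transcription factors from yeast, captured on glutathione beads, DNA-barcoded and pooled with that sample. Pools were incubated with 200 nmole of a random double-stranded 16-mer DNA library in Tris/NaCl/DTT/glycerol buffer at room temperature for 30 min, then washed, crosslinked with 0.1% formaldehyde, proximity-ligated with BsaI/T4 ligase (1 h, 37 °C), PCR-amplified and sequenced on an Illumina NextSeq500.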
# ETV5 = ETV5 (Homo sapiens, UniProt P41161 1-510); details: protein: recombinant; tags: N-terminal GST; dsDNA, one strand shown
# ETV5, sequence (P41161 whole entry): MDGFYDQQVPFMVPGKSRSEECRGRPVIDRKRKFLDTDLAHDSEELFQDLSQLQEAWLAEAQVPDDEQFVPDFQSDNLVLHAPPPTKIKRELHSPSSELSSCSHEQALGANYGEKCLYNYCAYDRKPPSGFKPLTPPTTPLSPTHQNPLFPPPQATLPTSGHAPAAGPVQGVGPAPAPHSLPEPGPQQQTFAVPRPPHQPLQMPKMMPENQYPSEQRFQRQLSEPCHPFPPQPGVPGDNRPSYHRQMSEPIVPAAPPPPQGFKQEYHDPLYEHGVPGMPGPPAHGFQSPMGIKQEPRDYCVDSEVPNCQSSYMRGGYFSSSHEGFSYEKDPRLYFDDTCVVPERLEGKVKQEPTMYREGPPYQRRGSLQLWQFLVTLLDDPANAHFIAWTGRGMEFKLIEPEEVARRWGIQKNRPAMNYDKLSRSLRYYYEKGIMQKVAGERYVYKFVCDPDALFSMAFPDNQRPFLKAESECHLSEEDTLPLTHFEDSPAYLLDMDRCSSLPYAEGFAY
# Method in brief: as §1
# HSF1 = HSF1 (Homo sapiens, UniProt Q00613 1-529); details: protein: recombinant; tags: N-terminal GST; chain copies: 3; dsDNA, one strand shown
# HSF1, sequence (Q00613 whole entry): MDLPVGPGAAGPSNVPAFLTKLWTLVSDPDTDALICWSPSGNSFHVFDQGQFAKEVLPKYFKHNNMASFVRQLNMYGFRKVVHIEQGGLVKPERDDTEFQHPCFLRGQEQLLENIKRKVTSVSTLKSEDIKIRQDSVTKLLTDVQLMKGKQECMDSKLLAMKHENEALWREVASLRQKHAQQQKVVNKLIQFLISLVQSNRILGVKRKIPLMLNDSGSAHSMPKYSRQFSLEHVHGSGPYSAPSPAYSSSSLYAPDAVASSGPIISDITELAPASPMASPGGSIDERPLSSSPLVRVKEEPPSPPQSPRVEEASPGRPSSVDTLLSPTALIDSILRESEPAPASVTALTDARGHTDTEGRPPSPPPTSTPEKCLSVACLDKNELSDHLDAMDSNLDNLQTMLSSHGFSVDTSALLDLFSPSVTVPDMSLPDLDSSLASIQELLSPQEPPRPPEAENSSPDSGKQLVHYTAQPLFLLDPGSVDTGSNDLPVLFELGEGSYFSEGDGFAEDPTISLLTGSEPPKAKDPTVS
# Method in brief: as §1
# SPIC = molecular target: T2, SPIC (Homo sapiens, UniProt Q8N5J4 1-248); details: protein: recombinant; tags: N-terminal GST; dsDNA, one strand shown
# T2 sequence: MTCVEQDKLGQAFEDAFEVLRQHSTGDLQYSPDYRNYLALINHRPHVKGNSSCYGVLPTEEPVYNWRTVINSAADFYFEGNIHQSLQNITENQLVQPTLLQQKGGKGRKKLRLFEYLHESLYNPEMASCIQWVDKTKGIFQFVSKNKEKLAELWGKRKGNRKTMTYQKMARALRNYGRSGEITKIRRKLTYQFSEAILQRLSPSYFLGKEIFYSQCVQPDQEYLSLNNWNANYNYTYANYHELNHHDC
# Method in brief: as §1
# ELF4 = ELF4 (Homo sapiens, UniProt Q99607 1-663); details: protein: recombinant; tags: N-terminal GST; dsDNA, one strand shown
# ELF4, sequence (Q99607 whole entry): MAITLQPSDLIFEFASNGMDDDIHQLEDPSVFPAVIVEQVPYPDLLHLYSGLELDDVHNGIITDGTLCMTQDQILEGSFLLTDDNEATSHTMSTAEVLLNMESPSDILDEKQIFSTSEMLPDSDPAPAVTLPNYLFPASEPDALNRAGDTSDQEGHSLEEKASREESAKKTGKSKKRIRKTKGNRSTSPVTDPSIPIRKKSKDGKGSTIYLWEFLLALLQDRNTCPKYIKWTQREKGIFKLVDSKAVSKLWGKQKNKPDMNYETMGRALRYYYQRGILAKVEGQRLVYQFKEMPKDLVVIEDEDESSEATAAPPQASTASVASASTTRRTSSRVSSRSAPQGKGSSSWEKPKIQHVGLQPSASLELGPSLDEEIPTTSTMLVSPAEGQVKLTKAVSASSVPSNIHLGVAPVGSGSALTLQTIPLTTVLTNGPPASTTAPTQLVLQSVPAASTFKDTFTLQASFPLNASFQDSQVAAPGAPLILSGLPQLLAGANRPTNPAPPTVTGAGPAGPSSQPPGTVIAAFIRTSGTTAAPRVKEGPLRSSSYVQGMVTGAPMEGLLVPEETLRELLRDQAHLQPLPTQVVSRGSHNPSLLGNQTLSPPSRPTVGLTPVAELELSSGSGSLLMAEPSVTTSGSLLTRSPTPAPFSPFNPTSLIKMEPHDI
# Method in brief: as §1
# ELK4 = molecular target: T3, ELK4 (Homo sapiens, UniProt P28324-2 1-405); details: protein: recombinant; tags: N-terminal GST; dsDNA, one strand shown
# T3 sequence: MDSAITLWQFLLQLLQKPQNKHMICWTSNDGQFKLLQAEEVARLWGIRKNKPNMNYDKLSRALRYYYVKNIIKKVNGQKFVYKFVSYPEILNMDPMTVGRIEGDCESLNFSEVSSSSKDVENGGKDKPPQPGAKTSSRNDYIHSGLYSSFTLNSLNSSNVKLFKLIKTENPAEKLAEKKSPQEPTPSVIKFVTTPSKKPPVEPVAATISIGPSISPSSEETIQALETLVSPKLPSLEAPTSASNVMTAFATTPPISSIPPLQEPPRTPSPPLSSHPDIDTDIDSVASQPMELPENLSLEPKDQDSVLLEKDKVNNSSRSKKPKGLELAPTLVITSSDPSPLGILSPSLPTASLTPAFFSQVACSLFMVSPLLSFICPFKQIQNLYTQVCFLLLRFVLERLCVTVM
# Method in brief: as §1
# ETV2 = molecular target: T4, ETV2 (Homo sapiens, UniProt O00321 1-342); details: protein: recombinant; tags: N-terminal GST; dsDNA, one strand shown
# T4 sequence: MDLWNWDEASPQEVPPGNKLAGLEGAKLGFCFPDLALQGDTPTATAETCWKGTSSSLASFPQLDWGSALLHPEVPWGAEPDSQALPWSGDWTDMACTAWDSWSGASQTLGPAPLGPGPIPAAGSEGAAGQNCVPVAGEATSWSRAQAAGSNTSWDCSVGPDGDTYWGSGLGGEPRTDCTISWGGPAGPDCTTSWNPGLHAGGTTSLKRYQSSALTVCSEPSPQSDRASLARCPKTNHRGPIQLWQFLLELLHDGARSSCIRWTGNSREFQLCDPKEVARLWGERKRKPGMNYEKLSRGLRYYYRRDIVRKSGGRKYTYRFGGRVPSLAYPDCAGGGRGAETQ
# Method in brief: as §1
# ELF3 = molecular target: T5, ELF3 (Homo sapiens, UniProt P78545 1-371); details: protein: recombinant; tags: N-terminal GST; dsDNA, one strand shown
# T5 sequence: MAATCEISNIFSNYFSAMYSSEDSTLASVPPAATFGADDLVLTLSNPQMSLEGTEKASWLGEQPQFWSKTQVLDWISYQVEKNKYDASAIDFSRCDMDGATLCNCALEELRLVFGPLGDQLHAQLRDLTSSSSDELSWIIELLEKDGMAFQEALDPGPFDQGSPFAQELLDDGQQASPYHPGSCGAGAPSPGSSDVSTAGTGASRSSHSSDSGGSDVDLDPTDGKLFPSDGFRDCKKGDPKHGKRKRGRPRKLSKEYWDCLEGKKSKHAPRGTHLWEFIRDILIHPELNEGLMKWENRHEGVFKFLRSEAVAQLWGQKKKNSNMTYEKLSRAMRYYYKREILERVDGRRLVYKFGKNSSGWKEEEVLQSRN
# Method in brief: as §1
# CRX = CRX (Homo sapiens, UniProt O43186 1-299); details: protein: recombinant; tags: N-terminal GST; dsDNA, one strand shown
# CRX, sequence (O43186 whole entry): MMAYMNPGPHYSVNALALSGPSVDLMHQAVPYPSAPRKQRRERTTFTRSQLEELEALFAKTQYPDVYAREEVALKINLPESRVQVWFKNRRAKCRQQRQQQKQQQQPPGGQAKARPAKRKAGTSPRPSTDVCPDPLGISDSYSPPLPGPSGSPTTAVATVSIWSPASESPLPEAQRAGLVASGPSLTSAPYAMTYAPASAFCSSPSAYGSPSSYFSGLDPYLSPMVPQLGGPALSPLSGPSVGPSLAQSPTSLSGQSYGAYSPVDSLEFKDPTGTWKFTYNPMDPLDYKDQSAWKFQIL
# Method in brief: as §1
# ETV1 = ETV1 (Homo sapiens, UniProt P50549 1-477); details: protein: recombinant; tags: N-terminal GST; dsDNA, one strand shown
# ETV1, sequence (P50549 whole entry): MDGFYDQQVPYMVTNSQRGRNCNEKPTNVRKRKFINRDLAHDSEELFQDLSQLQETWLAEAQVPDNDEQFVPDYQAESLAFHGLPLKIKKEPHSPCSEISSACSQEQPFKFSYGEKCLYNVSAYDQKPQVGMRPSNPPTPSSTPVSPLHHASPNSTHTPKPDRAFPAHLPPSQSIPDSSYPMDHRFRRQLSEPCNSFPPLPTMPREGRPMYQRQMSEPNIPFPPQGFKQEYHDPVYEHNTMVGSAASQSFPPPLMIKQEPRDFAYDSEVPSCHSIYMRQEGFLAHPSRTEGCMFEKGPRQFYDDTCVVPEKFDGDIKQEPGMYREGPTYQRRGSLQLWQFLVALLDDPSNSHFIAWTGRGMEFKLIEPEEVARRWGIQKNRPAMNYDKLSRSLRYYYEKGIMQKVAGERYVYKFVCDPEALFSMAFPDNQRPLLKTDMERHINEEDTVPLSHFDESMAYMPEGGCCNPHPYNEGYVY
# Method in brief: as §1
# ERF = molecular target: T6, ERF (Homo sapiens, UniProt P50548 1-548); details: protein: recombinant; tags: N-terminal GST; dsDNA, one strand shown
# T6 sequence: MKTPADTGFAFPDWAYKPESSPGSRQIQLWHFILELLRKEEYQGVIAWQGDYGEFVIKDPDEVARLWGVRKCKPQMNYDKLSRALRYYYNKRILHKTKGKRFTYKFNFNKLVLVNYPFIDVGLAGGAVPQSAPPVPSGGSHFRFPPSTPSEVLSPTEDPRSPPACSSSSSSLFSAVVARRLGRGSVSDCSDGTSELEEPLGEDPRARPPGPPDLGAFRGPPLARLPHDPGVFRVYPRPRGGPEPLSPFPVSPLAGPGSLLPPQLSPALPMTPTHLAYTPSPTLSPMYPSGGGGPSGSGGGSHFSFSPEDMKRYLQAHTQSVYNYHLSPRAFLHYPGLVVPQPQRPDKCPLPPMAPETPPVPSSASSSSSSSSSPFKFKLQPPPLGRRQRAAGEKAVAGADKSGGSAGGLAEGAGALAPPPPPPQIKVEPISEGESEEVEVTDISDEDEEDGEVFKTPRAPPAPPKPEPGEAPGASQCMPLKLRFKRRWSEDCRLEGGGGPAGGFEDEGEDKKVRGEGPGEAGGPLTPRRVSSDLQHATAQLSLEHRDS
# Method in brief: as §1
# ETV3L = molecular target: T7, ETV3L (Homo sapiens, UniProt Q6ZN32 1-361); details: protein: recombinant; tags: N-terminal GST; dsDNA, one strand shown
# T7 sequence: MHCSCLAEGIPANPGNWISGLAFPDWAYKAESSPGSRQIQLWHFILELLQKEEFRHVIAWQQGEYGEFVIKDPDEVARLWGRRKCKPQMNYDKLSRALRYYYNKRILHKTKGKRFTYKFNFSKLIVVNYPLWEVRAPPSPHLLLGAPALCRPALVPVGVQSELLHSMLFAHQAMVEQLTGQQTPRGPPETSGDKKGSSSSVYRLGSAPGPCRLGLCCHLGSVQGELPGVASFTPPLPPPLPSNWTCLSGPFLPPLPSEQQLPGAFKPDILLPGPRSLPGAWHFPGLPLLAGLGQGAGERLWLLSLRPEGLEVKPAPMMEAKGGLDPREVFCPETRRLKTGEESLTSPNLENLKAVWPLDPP
# Method in brief: as §1
# ETS2 = molecular target: T8, ETS2 (Homo sapiens, UniProt P15036 1-469); details: protein: recombinant; tags: N-terminal GST; dsDNA, one strand shown
# T8 sequence: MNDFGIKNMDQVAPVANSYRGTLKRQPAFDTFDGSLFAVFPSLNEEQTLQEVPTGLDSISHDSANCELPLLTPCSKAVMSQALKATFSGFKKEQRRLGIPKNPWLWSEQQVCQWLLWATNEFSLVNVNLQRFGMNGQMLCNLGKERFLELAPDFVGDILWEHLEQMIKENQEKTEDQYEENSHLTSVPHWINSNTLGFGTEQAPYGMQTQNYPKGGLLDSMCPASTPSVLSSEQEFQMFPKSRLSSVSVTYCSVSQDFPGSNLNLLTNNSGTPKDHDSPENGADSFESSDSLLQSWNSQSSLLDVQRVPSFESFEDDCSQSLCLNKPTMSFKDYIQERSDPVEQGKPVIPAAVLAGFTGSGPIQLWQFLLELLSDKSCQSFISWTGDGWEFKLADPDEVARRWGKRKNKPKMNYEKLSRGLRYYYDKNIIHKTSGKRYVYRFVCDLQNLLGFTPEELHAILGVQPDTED
# Method in brief: as §1
# SPDEF = molecular target: T9, SPDEF (Homo sapiens, UniProt O95238 1-335); details: protein: recombinant; tags: N-terminal GST; dsDNA, one strand shown
# T9 sequence: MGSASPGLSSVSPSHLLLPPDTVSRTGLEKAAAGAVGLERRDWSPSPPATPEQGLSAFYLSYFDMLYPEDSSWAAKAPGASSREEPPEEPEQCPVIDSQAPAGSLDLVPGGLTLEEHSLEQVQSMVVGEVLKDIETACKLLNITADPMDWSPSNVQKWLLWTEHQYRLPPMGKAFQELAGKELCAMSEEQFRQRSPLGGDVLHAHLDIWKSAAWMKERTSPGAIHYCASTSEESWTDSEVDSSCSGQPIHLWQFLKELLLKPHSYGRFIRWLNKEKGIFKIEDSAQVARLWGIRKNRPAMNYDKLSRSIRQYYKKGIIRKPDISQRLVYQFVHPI
# Method in brief: as §1
# ETV7 = molecular target: T10, ETV7 (Homo sapiens, UniProt Q9Y603 1-341); details: protein: recombinant; tags: N-terminal GST; dsDNA, one strand shown
# T10 sequence: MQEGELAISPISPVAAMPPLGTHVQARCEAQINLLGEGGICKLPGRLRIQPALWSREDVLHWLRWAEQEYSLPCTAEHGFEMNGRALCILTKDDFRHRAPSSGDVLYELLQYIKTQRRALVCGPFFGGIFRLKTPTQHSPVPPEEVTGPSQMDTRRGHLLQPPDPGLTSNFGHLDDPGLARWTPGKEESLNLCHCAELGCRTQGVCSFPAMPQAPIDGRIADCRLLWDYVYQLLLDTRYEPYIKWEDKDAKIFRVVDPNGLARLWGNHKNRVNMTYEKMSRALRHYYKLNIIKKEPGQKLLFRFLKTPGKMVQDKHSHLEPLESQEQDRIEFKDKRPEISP
# Method in brief: as §1
# ELF5 = molecular target: T11, ELF5 (Homo sapiens, UniProt Q9UKW6-2 1-255); details: protein: recombinant; tags: N-terminal GST; dsDNA, one strand shown
# T11 sequence: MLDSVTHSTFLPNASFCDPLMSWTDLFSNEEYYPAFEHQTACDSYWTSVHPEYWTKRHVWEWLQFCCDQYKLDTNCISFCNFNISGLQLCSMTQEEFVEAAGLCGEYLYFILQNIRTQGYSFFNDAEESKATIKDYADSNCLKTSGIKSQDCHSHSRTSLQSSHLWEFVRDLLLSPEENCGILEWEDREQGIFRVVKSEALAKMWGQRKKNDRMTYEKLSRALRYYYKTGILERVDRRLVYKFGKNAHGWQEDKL
# Method in brief: as §1
# ETV3 = molecular target: T12, ETV3 (Homo sapiens, UniProt P41162-2 1-143); details: protein: recombinant; tags: N-terminal GST; dsDNA, one strand shown
# T12 sequence: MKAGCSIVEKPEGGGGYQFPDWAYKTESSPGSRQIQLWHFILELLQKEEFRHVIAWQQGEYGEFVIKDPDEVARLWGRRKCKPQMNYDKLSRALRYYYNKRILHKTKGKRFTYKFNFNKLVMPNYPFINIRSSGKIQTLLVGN
# Method in brief: as §1
# ETV6 = ETV6 (Homo sapiens, UniProt P41212 1-452); details: protein: recombinant; tags: N-terminal GST; dsDNA, one strand shown
# ETV6, sequence (P41212 whole entry): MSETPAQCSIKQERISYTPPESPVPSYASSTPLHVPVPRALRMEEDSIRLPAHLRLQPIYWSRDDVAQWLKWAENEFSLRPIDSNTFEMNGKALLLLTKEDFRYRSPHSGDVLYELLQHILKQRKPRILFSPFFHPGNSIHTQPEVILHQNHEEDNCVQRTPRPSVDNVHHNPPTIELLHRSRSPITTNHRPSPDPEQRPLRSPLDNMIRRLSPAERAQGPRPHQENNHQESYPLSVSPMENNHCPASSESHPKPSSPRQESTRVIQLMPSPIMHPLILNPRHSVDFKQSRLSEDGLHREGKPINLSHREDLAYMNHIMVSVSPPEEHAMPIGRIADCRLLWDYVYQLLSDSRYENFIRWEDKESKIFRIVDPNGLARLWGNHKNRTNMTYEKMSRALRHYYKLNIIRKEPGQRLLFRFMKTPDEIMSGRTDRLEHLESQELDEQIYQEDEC
# Method in brief: as §1
sequence,measurement,setting,value
ACCTTT,binding signal,FEV,"1.45 fold enrichment (6-mer frequency, TF over GST control)"
same,binding signal,ETV5,"1.36 fold enrichment (6-mer frequency, TF over GST control)"
same,binding signal,HSF1,"1.36 fold enrichment (6-mer frequency, TF over GST control)"
same,binding signal,SPIC,"1.58 fold enrichment (6-mer frequency, TF over GST control)"
same,binding signal,ELF4,"1.42 fold enrichment (6-mer frequency, TF over GST control)"
same,binding signal,ELK4,"1.49 fold enrichment (6-mer frequency, TF over GST control)"
same,binding signal,ETV2,"1.31 fold enrichment (6-mer frequency, TF over GST control)"
same,binding signal,ELF3,"1.32 fold enrichment (6-mer frequency, TF over GST control)"
same,binding signal,CRX,"1.3 fold enrichment (6-mer frequency, TF over GST control)"
same,binding signal,ETV1,"1.43 fold enrichment (6-mer frequency, TF over GST control)"
same,binding signal,ERF,"1.52 fold enrichment (6-mer frequency, TF over GST control)"
same,binding signal,ETV3L,"1.41 fold enrichment (6-mer frequency, TF over GST control)"
same,binding signal,ETS2,"1.48 fold enrichment (6-mer frequency, TF over GST control)"
same,binding signal,SPDEF,"1.34 fold enrichment (6-mer frequency, TF over GST control)"
same,binding signal,ETV7,"1.36 fold enrichment (6-mer frequency, TF over GST control)"
same,binding signal,ELF5,"1.45 fold enrichment (6-mer frequency, TF over GST control)"
same,binding signal,ETV3,"1.42 fold enrichment (6-mer frequency, TF over GST control)"
same,binding signal,ETV6,"1.48 fold enrichment (6-mer frequency, TF over GST control)"
